Source: PubChem BioAssay (NCATS)
Records with an inconclusive call do not appear. Active and inactive are the calls of the source. Unless noted, the call rests on the fitted dose curve.

Tests used:
[1] = biological target: Lysosomal acid glucosylceramidase (Homo sapiens) (UniProt P04062); assay: Glucocerebrosidase-p2 (AID 348; in the data active means potency below about 10 µM; further: potency means the concentration at half of the fitted maximal effect); settings: purified GBA, blue fluorogenic substrate, 40 min
Method in brief: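 Compounds titrated from 0.6 nM upwards against 0.2 nM enzyme in pH 5.9 citric acid/KH2PO4, taurocholate, tween-20; blue fluorogenic substrate 80 uM, 40 min room temperature, stopped and read Ex 365/Em 440 for AC50.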

[2] = AP1 Signaling Pathway (AID 357; active means well fitted curve in either direction with a large enough effect, not every such curve was filed as active;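 further: ME-180 reporter cells stimulated with EGF at its EC50 level; on the % scale 0 is the no-effect control and ±100 the full control effect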); settings: ME-180 AP-1-bla reporter, EGF-induced, beta-lactamase ratio, 5 h; at 7.69 µM (top of the series) unless noted
Method in brief: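 Modulation of EGF-driven AP-1 transcription was assessed with a beta-lactamase reporter in ME-180 cells. Compound and EC50 EGF were co-incubated 5 hours at 37 °C before 2.5-hour CCF4 loading at room temperature and dual-emission reading.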

[3] = biological target: Cytochrome P450 1A2 (Homo sapiens) (UniProt P05177); assay: p450-cyp1a2 (AID 410); settings: recombinant CYP1A2, luciferin-ME demethylation, luminescence; series mostly up to 57 µM; further: potency means the concentration at half of the fitted maximal effect;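 on activity change, negative = inhibition: -100% = full effect of reference inhibitor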
Method in brief: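 Inhibition was calculated relative to 57 uM furafylline (full inhibition). The reaction used human CYP1A2 at 20nM with Luciferin-ME at its Km, 100uM, driven by an NADPH-regenerating system for 60 min at room temperature.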

[4] = Stat Signaling Pathway (AID 446; active means well fitted curve in either direction with a large enough effect, not every such curve was filed as active;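 further: ME-180 cervical cancer cells given 40 pM IL-6 alongside compound; SIE-controlled beta-lactamase reporter measured as 460/530 nm FRET emission ratio; on the % scale 0 is the no-effect control and ±100 the full control effect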); settings: ME-180 SIE beta-lactamase reporter, IL-6 stimulated, 5 h; at 7.69 µM (top of the series) unless noted
Method in brief: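 ME-180 cells carrying a SIE-driven beta-lactamase reporter are stimulated with 40 pM IL-6 for 5 h at 37C in the presence of compound. The 460/530 nm FRET substrate ratio is read after 2.5 h at RT. Data are normalised to 300 pM IL-6 and to 125 nM JAK inhibitor controls.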

[5] = biological target: Glucocorticoid receptor (Homo sapiens) (UniProt P04150); assay: GR-EFC Redistribution (AID 451); settings: CHO-K1 GR-EFC translocation, beta-gal luminescence, 2 h; further: potency means the concentration at half of the fitted maximal effect
Method in brief: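 Translocation of GR-ED fusion to nuclear EA restores b-gal, read by luminescence after 1 h room-temperature detection. Engineered CHO-K1 biosensor cells, 1,000/well, exposed 2 h at 37 C to titrations up to 46 uM final.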

[6] = biological target: Mitogen-activated protein kinase 10 (Mus musculus) (UniProt Q61831); assay: JNK3 AlphaScreen Assay (AID 530; active means well fitted curve in either direction with a large enough effect, not every such curve was filed as active;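 further: kinase came from lysate of stimulated human HepG2 cells; signal reports phosphorylation of biotinylated GST-cJun 1-79 at Ser73 with 10 µM ATP; on the % scale 0 is the no-effect control and ±100 the full control effect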); settings: JNK3 lysate, c-Jun phosphorylation; series mostly up to 57.1 µM
Method in brief: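 Room-temperature AlphaScreen kinase assay; pre-activated HepG2 lysate as JNK3 source, biotin-GST-cJun(1-79) substrate, 10 uM ATP, compound 15 min preincubation.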

[7] = biological target: Cytochrome P450 2D6 (Homo sapiens) (UniProt P10635); assay: qHTS Assay for Inhibitors and Substrates of Cytochrome P450 2D6 (AID 891; active means well fitted curve in the direction sought with a large enough effect; an effect the other way counts as inactive or inconclusive; further: potency means the concentration at half of the fitted maximal effect; nearly all actives have a fitted effect of over 60% in size); settings: recombinant CYP2D6, luciferin-ME EGE luminescence; series mostly up to 57.1 µM
Method in brief: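 Human CYP2D6 (5 nM) with 30 uM Luciferin-ME EGE (at Km) in 100 mM KPO4, compound preincubated 10 min, then NADPH regeneration system for 60 min at room temperature. Luciferin read by luminescence; normalized to 1.43 uM quinidine.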

[8] = qHTS Assay for Lipid Storage Modulators (AID 1519); settings: Drosophila S3 cells, BODIPY lipid droplet/cell ratio, laser cytometry, cells loaded with oleic acid; for activity change, negative = inhibition: at 57.5 µM (top of the series)
Method in brief: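 Cells seeded at 5,000 per well were treated with compounds over a concentration series and loaded with oleic acid (400 uM, as added). Lipid droplet fluorescence (488 nm excitation, 500-530 nm channel) was read by laser-scanning cytometry and normalized to 20 uM Triacsin C.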

[9] = Primary qHTS for small molecule stabilizers of the endoplasmic reticulum resident proteome: Secreted ER Calcium Modulated Protein (SERCaMP) assay (AID 1508630; active means well fitted curve in the direction sought with a large enough effect; an effect the other way counts as inactive or inconclusive; further: on the % scale 0 is the no-effect control and ±100 the full control effect); settings: SH-SY5Y GLuc-SERCaMP (Gaussia luciferase released on ER calcium loss) secretion, thapsigargin, luminescence; series mostly up to 38.4 µM
Method in brief: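 GLuc-SERCaMP-expressing SH-SY5Y cells, pretreated 16 h with compound, are challenged with thapsigargin to empty ER calcium stores; after 4 h, coelenterazine is added directly to the medium and luminescence is imaged.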

[10] = biological target: 3',5'-cyclic-AMP phosphodiesterase 4B (Homo sapiens) (UniProt Q07343); assay: qHTS Assay for Inhibitors of PDE-IV (AID 607; active means well fitted activation curve with a large enough effect in the main read-out, with a control signal flat, not every such curve was filed as active; further: % of control where 0% means no effect); settings: HEK293 ACTOne CNG channel cells, membrane potential fluorescence; series mostly up to 22.9 µM
Method in brief: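 HEK293 ACTOne cells with CNG channel (1000/well), endogenous PDE4; membrane potential dye, compounds up to 22.9 uM final. Fluorescence Ex 535/Em 590; RO 20-1724 (100 uM final) as reference.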

[11] = biological target: Cytochrome P450 3A4 (Homo sapiens) (UniProt P08684); assay: qHTS Assay for Activators of Cytochrome P450 3A4 (AID 885; active means well fitted curve in the direction sought with a large enough effect; an effect the other way counts as inactive or inconclusive; further: nearly all actives have a fitted effect of over 65% in size); settings: recombinant CYP3A4, Luciferin-PPXE luminescence, 60 min; series mostly up to 57.1 µM
Method in brief: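 Human CYP3A4 (20 nM) with Luciferin-PPXE at 25 uM (its KM) in 200 mM KPO4; 10 min compound preincubation, then NADPH regeneration and 60 min reaction at RT. Luciferin read by luminescence; normalized to 57 uM ketoconazole full inhibition.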

[12] = qHTS Assay for Identification of Small Molecule Agonists for Hypoxia Response Element Signaling Pathway (AID 914; active means well fitted activation curve with a large enough effect in the signal ratio, with a control signal flat, not every such curve was filed as active; the % refers to the signal ratio; further: potency means the concentration at half of the fitted maximal effect; on activation: % of control where 0% means no effect); settings: ME-180 (cervical carcinoma) HRE-bla reporter, beta-lactamase ratio, CoCl2, 17 h; activation: stronger effect = higher value
Method in brief: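 Positive modulation of EC50 CoCl2-induced hypoxia response element signaling is measured in ME-180 cells with a beta-lactamase reporter. Compounds are titrated, incubation runs 17 hours, and %Activity derives from the blue/green ratio.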

[13] = biological target: Glucocorticoid receptor (Homo sapiens) (UniProt P04150); assay: GR-GFP Redistribution (AID 450;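 active means compounds whose dose series gives a full or clear partial fitted curve of increased nuclear translocation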; further: potency means the concentration at half of the fitted maximal effect); settings: U2OS GR-GFP nuclear translocation, laser cytometry, 2 h
[14] = biological target: Cytochrome P450 3A4 (Homo sapiens) (UniProt P08684); assay: qHTS Assay for Inhibitors and Substrates of Cytochrome P450 3A4 (AID 884; active means well fitted curve in the direction sought with a large enough effect; an effect the other way counts as inactive or inconclusive; further: potency means the concentration at half of the fitted maximal effect; nearly all actives have a fitted effect of over 50% in size); settings: recombinant CYP3A4, Luciferin-PPXE luminescence; series mostly up to 57.1 µM
Method in brief: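 20 nM human CYP3A4 with 25 uM Luciferin-PPXE (at KM) in 200 mM KPO4, preincubated 10 min with compound; NADPH regeneration started a 60 min RT reaction. Luciferin detected by luminescence, normalized to 57 uM ketoconazole as full inhibition.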

[15] = biological target: Cytochrome P450 2C9 (Homo sapiens) (UniProt P11712); assay: qHTS Assay for Inhibitors and Substrates of Cytochrome P450 2C9 (AID 883; active means well fitted curve in the direction sought with a large enough effect; an effect the other way counts as inactive or inconclusive; further: potency means the concentration at half of the fitted maximal effect; nearly all actives have a fitted effect of over 60% in size); settings: recombinant CYP2C9, luciferin-H luminescence, 60 min; series mostly up to 57.1 µM
Method in brief: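 Turnover of Luciferin-H (100uM, KM) by 10nM human CYP2C9 was measured over 60 min at 37C with NADPH regeneration; inhibitors and some substrates reduce luminescence. Data normalized to sulphaphenazole 57uM.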

[16] = biological target: Cytochrome P450 2C19 (Homo sapiens) (UniProt P33261); assay: qHTS Assay for Inhibitors and Substrates of Cytochrome P450 2C19 (AID 899; active means well fitted curve in the direction sought with a large enough effect; an effect the other way counts as inactive or inconclusive; further: potency means the concentration at half of the fitted maximal effect; nearly all actives have a fitted effect of over 60% in size); settings: recombinant CYP2C19, luciferin-H EGE luminescence; series mostly up to 57.1 µM
Method in brief: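 Reactions contain 5nM enzyme, 10uM Luciferin-H EGE (KM) and 50mM KPO4; compound preincubates 10 min at 37C, NADPH regeneration starts turnover for 60 min. Luminescence after detection reagent gives activity.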

[17] = measured here: cell count channel max response
[18] = measured here: lipid channel max response

Cytochrome P450 2D6 (Homo sapiens), sequence (P10635 whole entry, looked up): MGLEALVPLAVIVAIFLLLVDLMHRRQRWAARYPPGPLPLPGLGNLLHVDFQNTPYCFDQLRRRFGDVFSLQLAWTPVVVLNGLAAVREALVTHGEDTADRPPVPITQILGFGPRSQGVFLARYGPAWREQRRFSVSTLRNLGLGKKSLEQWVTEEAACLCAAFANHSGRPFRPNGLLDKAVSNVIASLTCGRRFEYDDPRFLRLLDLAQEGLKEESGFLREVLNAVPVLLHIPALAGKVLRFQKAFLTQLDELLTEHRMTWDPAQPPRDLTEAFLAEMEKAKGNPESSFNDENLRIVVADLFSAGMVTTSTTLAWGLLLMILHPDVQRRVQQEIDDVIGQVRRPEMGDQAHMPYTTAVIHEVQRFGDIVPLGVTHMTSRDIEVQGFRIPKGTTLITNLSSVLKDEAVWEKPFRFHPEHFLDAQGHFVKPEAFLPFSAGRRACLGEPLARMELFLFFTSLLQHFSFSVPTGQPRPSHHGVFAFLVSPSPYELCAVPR
Glucocorticoid receptor (Homo sapiens), sequence (P04150 whole entry, looked up, the tested form may be a part): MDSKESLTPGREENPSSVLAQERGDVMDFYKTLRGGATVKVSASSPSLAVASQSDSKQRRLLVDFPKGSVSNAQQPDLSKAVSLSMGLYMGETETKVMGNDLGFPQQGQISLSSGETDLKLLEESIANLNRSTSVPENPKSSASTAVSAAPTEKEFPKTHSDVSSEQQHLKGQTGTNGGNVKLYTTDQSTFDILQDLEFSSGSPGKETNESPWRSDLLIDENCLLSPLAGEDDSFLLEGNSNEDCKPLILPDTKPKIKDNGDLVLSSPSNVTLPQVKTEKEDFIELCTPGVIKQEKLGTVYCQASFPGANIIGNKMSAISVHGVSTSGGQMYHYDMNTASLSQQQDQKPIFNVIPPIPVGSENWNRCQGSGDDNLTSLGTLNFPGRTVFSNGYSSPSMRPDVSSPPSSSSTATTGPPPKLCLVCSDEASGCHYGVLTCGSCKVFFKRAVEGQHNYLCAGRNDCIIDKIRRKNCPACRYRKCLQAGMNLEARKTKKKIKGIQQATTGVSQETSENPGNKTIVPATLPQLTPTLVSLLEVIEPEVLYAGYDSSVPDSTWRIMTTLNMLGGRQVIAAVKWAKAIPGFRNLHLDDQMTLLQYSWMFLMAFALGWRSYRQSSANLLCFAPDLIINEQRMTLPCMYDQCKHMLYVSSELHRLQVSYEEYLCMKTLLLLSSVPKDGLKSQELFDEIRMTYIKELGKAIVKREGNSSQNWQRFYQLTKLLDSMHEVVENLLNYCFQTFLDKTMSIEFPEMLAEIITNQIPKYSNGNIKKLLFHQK
Lysosomal acid glucosylceramidase (Homo sapiens), sequence (P04062 whole entry, looked up): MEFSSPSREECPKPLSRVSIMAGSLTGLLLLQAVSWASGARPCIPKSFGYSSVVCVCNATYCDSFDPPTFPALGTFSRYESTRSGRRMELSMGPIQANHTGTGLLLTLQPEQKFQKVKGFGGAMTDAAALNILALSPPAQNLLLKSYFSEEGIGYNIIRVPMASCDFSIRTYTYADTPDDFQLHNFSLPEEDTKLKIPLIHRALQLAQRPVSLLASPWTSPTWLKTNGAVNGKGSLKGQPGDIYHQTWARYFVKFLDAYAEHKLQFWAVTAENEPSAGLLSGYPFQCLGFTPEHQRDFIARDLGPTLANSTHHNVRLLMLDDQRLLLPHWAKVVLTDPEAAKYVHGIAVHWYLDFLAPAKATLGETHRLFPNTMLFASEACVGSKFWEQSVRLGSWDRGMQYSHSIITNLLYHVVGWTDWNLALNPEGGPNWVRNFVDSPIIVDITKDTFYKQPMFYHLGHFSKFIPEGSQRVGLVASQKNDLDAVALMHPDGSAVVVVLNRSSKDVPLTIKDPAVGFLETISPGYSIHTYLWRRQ
3',5'-cyclic-AMP phosphodiesterase 4B (Homo sapiens), sequence (Q07343 whole entry, looked up): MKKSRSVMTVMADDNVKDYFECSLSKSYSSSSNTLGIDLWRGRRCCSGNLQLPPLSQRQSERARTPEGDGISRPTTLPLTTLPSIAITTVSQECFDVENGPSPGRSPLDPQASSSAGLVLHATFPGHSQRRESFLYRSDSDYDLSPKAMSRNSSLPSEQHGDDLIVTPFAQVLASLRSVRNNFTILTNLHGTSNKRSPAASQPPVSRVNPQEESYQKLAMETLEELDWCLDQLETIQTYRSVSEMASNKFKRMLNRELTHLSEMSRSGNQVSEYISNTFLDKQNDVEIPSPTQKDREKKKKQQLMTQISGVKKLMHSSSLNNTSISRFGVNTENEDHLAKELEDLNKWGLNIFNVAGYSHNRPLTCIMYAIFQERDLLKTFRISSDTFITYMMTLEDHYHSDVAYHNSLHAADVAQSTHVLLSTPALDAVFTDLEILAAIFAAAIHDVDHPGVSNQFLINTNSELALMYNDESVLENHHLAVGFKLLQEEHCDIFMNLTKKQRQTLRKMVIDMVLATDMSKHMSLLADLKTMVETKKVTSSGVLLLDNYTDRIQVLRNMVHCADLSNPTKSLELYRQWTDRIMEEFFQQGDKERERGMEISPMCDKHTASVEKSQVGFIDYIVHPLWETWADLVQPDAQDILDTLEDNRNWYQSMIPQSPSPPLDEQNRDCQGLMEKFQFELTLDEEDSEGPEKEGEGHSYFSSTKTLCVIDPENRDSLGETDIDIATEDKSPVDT
Cytochrome P450 1A2 (Homo sapiens), sequence (P05177 whole entry, looked up): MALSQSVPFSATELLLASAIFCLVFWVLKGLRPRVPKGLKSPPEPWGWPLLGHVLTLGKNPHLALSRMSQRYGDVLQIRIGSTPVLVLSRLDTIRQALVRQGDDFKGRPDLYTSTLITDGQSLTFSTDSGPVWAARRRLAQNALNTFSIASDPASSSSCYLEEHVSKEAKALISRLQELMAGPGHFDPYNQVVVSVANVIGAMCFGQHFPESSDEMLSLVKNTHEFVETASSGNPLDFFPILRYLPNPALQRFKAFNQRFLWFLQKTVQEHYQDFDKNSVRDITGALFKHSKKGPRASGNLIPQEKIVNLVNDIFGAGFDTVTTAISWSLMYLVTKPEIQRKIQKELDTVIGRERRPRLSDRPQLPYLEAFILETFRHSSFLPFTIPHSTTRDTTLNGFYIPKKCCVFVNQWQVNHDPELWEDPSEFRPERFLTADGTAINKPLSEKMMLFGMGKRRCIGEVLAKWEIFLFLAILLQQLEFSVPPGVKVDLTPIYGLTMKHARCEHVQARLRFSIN
Cytochrome P450 3A4 (Homo sapiens), sequence (P08684 whole entry, looked up): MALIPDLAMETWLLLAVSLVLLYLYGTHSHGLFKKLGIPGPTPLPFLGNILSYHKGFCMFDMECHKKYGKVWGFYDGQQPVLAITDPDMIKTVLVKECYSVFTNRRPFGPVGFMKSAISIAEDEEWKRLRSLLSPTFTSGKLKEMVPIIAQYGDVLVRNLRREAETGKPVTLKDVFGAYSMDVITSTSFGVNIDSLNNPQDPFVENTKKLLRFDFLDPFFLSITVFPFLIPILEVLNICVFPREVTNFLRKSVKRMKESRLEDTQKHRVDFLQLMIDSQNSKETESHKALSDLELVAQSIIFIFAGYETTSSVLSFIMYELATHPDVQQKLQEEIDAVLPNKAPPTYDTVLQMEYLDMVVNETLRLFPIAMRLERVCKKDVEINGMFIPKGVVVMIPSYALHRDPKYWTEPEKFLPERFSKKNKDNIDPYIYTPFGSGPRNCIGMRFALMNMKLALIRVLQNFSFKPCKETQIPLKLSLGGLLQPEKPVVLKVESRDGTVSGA
Cytochrome P450 2C9 (Homo sapiens), sequence (P11712 whole entry, looked up): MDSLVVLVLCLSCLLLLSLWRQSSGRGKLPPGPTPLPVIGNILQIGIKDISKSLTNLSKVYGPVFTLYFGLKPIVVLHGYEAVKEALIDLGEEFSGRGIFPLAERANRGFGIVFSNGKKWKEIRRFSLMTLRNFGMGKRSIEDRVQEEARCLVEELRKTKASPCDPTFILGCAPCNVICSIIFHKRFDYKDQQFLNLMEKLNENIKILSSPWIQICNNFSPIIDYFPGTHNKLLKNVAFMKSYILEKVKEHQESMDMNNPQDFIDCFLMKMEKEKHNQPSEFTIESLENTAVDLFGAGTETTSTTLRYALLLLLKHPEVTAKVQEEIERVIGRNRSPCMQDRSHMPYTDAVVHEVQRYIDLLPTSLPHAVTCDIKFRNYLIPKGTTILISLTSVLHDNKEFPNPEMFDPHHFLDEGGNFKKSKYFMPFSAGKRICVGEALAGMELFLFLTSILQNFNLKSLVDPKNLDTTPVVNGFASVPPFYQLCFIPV
Cytochrome P450 2C19 (Homo sapiens), sequence (P33261 whole entry, looked up): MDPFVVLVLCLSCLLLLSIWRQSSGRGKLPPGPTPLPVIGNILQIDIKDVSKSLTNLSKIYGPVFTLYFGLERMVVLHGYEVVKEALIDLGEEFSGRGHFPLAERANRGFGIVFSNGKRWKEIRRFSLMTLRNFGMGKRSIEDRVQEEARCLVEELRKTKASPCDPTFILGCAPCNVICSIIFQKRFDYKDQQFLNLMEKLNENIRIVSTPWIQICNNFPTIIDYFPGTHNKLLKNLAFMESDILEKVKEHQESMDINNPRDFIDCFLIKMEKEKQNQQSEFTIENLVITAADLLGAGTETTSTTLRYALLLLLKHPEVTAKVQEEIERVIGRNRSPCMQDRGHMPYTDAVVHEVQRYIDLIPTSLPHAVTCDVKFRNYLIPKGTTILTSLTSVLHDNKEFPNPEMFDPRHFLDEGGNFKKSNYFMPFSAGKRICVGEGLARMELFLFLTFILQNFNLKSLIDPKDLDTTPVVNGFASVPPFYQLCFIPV

Row | Structure (SMILES) | Potency [1] | activity change, negative = inhibition [2] | Potency [3] | activity, negative = inhibition [4] | Potency [5] | Potency [6] | Potency [7] | activity change, negative = inhibition [8] | max response [8, 17] | max response [8, 18] | outcome [9] | Potency [10] | Potency [11] | activation [12] | Potency [13] | Potency [14] | Potency [12] | Potency [15] | Potency [16]
1 | CC(=O)N1CCC2(CCCN(Cc3ccccc3)C2)CC1 | > 11.4 µM (inactive) | -3.56% (inactive) | inactive | 9.01% (inactive) | > 46 µM (inactive) | inactive | 2.51 µM (active) | 2.49% (inactive) | -0.297% | 3.92% | inactive | – | – | – | – | – | – | – | –
2 | COc1ccccc1CN1CCCC2(CCN(C(=O)c3cnccn3)CC2)C1 | > 11.4 µM (inactive) | 4.14% (inactive) | inactive | – | > 46 µM (inactive) | inactive | 3.98 µM (active) | 3.91% (inactive) | -6.38% | 0.432% | inactive | inactive | inactive | – | – | – | – | – | –
3 | Cc1noc(C)c1C(=O)N1CCC2(CCN(Cc3ccncc3)CC2)CC1 | > 11.4 µM (inactive) | 5.66% (inactive) | inactive | -5.26% (inactive) | > 46 µM (inactive) | inactive | – | 4.47% (inactive) | 0.0469% | 9.36% | inactive | inactive | inactive | 14.4% (inactive) | – | – | – | – | –
4 | COc1ccc(C(=O)N2CCC3(CCN(Cc4ccccc4OC)CC3)CC2)cc1 | > 11.4 µM (inactive) | -0.655% (inactive) | inactive | -4.81% (inactive) | > 46 µM (inactive) | – | – | 2.01% (inactive) | 10.3% | 16.6% | inactive | inactive | – | – | – | – | – | – | –
5 | COCCn1c(=O)c(-c2cn(C)c3ccccc23)nc2cnc(Oc3ccc(OC)cc3)nc21 | > 11.4 µM (inactive) | 14.1% (inactive) | 2.51 µM (active) | – | > 46 µM (inactive) | – | – | -11.5% (inactive) | 2.76% | -6.23% | inactive | inactive | inactive | – | > 46 µM (inactive) | 3.98 µM (active) | 3.16 µM (active) | – | –
6 | O=C(c1cccc(F)c1)N1CCC2(CC1)CN(c1ccncc1)C2 | > 11.4 µM (inactive) | -2.31% (inactive) | inactive | 1.58% (inactive) | > 46 µM (inactive) | – | – | -4.55% (inactive) | -24.1% | -26.4% | inactive | inactive | – | – | – | – | – | 5.01 µM (active) | 3.16 µM (active)
7 | COc1ccccc1CN1CCC2(CC1)CCN(C(=O)c1c(C)noc1C)CC2 | > 11.4 µM (inactive) | 4.81% (inactive) | inactive | -4.2% (inactive) | > 46 µM (inactive) | inactive | 7.94 µM (active) | 1.42% (inactive) | 11.3% | 18.8% | inactive | inactive | – | – | – | – | – | – | –
